Structures are written as SMILES. The whole screen tested about 38,000 compounds, of which about 1,200 (3.2%) showed an effect of 50% or more. The median lay at about -58%. The full list was thinned out, with strong results kept by preference.

The assay has as its system Plasmodium falciparum. Briefly: Calibr Malaria Delayed Death Assay SOP. In kind it is functional, organism-based. The conditions noted are these: concentration 4.99e-06 (unit not given; other assays of the set use mol/L). Also noted: scale not given: in the data most compounds retested in dose-response had high values.
As to `CC(=O)N1CCO[C@@H]2CN(Cc3ccccc3Cl)C[C@@H]2C1.O=C(O)C(F)(F)F`, the “Percent Effect” value is listed as -110.8%.
Next, `CCN1CCCC(O)(CNCc2ccc3c(c2)OCO3)C1` (stereo not given): 14.07%.
On to `O=C(N1CCCC1)N1CCN(Cc2cccnc2)c2ncccc2C1.O=C(O)C(F)(F)F.O=C(O)C(F)(F)F`, for which the “Percent Effect” value is given as -47.54%.
For `Cn1cc(C[C@H]2[C@H](O)CCN2Cc2ccc(F)cc2)cn1.O=C(O)C(F)(F)F`, the “Percent Effect” value came out at 1.719%.
Next, `CC(C)NC(=O)N1CCC2(CC(=O)N(c3cccc(F)c3)C2)C1` (stereo not given): -10.77%; `COc1ccc(CN2CCCC(Cn3nc(C)nc3C)C2)cc1F` (stereo not given): -17.07%; `Cc1nc2ccccc2nc1CN1CCCC1Cn1cccn1` (stereo not given): 67.78%.
For `Cc1ccc(CC(=O)NCC(Cc2ccc(F)cc2)C(N)=O)cn1` (stereo not given), the “Percent Effect” value is on record as -64.69%.
In the case of `COc1ncccc1CNC(=O)C1=NN(c2ccccc2)C(=O)CN1` it was -51.2%.
For `CN(C)[C@@H]1CO[C@H](CNC(=O)Nc2ccccc2)[C@H]1O`, the “Percent Effect” value is recorded as -62.35%.
Next, `CC1CCCN(C(=O)Nc2cccc(CN3CCOC3=O)c2)C1` (stereo not given): -90.51%; `Cc1ncc(C(=O)N2CCCC(n3cccn3)C2)s1` (stereo not given): -29.56%; `Cc1[nH]ncc1C(C)NCc1ccc(F)cc1` (stereo not given): -52.77%.
In the case of `O=C(O)C(F)(F)F.O=C(O)C(F)(F)F.c1csc(CN2CC3(CCN(Cc4ccsc4)C3)C2)n1` it was -42.12%; in that of `Cc1ncc(CN(C)CC(O)c2ccc(OC(F)(F)F)cc2)s1` (stereo not given), 62.45%.
For `O=C(C1CC=CC1)N1C[C@H]2CN(Cc3ccncc3)C(=O)[C@H]2C1.O=C(O)C(F)(F)F`, the “Percent Effect” value turned out to be -118.6%.
In the case of `Cc1ccc(CN2C[C@@H]3CCCO[C@@H]3[C@H](N(C)Cc3ccco3)C2)s1.O=C(O)C(F)(F)F.O=C(O)C(F)(F)F` it was 73.4%; in that of `CO[C@H]1CC[C@H]2[C@H]1OCCN2C(=O)c1nn(C)c2ccccc12`, -87.32%.
In the case of `COc1cccc2ccn(CC(=O)NC(C)C)c12` it was -78.35%; in that of `CC1CC(NS(=O)(=O)c2ccc(C(F)(F)F)nc2)C1` (stereo not given), -159.1%; in that of `CC(=O)N1CCC2(CCN(C(=O)c3ccc(F)c(C(F)(F)F)c3)CC2)C1`, -64.74%.
Consider `COc1ccc(-c2nc3c([nH]2)CCCNC3=O)cc1OC`, for which the “Percent Effect” value is reported as -190.2%.
Regarding `CCC1CN(CC(=O)NCCN2CCCCCC2)c2ccccc2S1` (stereo not given), the “Percent Effect” value is reported as 72.72%.
For the compound `COc1ccc(C[C@H]2CN(c3nnc(C)s3)CC[C@@H]2OC)cc1.O=C(O)C(F)(F)F`, the “Percent Effect” value is recorded as -18.37%.
Next, `CC(C)NC(=O)NC[C@H]1C[C@@H]2CCN1C[C@@H]2CN(C)c1ccccc1`: -39.27%; `COC[C@@H]1CCC[C@@]12CN(C(=O)C1CCOCC1)CCO2`: -66.15%; `c1cc(-c2cnccn2)cc(-c2ccn(CCN3CCCC3)n2)c1`: 67.88%.
`COc1ccccc1C1(CNCc2cccc(C#N)c2)CCOCC1`: the “Percent Effect” value is on record as 66.05%.
With `Cc1cnn(CC2CN(Cc3nnc(C4CC4)n3C)CCO2)c1` (stereo not given), the “Percent Effect” value was -158.8%.
For `Cn1cc(-c2ncnc3c2CCN(C(=O)c2cnccn2)CC3)cn1`, the “Percent Effect” value is listed as -80.91%.
Next, `CCc1[nH]c2c(CNc3nc(C)cc(NC)n3)cc(C)cc2c1C`: 88.9%; `Cc1nccn1CC1CCCN(C(=O)Cc2ccsc2)C1` (stereo not given): -60.26%; `Cc1c(C(=O)N2CCCC2c2cnn(C)c2)cnn1-c1ccccc1` (stereo not given): -71.93%.
Next, `Cc1cnc(C(NC(=O)NCc2nc(C3CC3)no2)C2CC2)s1` (stereo not given): -34.97%; `CC(C)c1nc(CN(C)CC2CCN(CCO)CC2)no1`: -37.31%; `Cc1c[nH]c(CN2CCOC(c3ccc(Cl)c(Cl)c3)C2)c(C)c1=O` (stereo not given): -31.43%.
On to `COc1ccc(CCC(=O)N2CCCC(n3cncn3)C2)cc1` (stereo not given), for which the “Percent Effect” value is reported as -80.83%.
Next, `CCCOC1CCCN(c2ccnc(C(=O)NCc3ccco3)c2)C1` (stereo not given): 63.16%; `C[C@]1(O)CN(Cc2ncc[nH]2)CC[C@@H]1Oc1cccc(F)c1`: -12.82%; `COC(C)(C)C(=O)NCC1CCN(Cc2cc3ccccc3[nH]2)C1` (stereo not given): -53.37%.
Next, `COCCN1CCCC1c1cccc2c1OCCO2` (stereo not given): -6.29%; `CO[C@@H]1CCN(Cc2ccoc2)[C@H]1Cc1ccccc1.O=C(O)C(F)(F)F`: 59.96%.
In the case of `CN(C)C(=O)CN1C[C@@H]2CC[C@H](C1)N(C/C=C/c1ccc(F)cc1)C2`, the “Percent Effect” value is 41.87%.
Next, `CN1CCN(Cc2ccccc2CNC(=O)c2ccc(Cl)cc2F)CC1`: 76.33%.
As for `Cc1cccc(OC(C)C(=O)NCC2(N(C)C)CCCC2)c1` (stereo not given), the “Percent Effect” value was found to be 80.49%.
In the case of `CC(=O)N1CCO[C@@H]2CN(Cc3cccc(Cl)c3)C[C@@H]2C1.O=C(O)C(F)(F)F`, the “Percent Effect” value is recorded as -40.86%.
Next, `COC(=O)c1cccc(C(=O)NCc2ccc3c(c2)CCCN3C)c1`: -12.04%; `Cc1noc(C)c1C(C)NC(=O)N1CCN(c2cccs2)CC1` (stereo not given): -38.18%.
Turning to `COc1cccc(CN2CCCC2Cn2nc(C)nc2C)c1` (stereo not given), the “Percent Effect” value was -44.63%.
For `O=C(Nc1nccs1)c1csc(NC2CCCC2)n1`, the “Percent Effect” value came to -183.6%.
Next, `CSCc1ccc(C(=O)N2CCN(CC(C)O)CC2)cc1` (stereo not given): -108.1%.
`O=S(=O)(Cc1c(F)cccc1Cl)NCCCN1CCCCCC1`: the “Percent Effect” value is on record as 47.99%.
In the case of `CCCc1cncnc1N1CCC(NCc2ccc(O)cc2)CC1`, the “Percent Effect” value came out at 48.9%.
Next, `CCC(=O)Nc1cccc(OCC(=O)N(C)CCCC2CCCO2)c1` (stereo not given): -128%; `CC(=O)Nc1nc(C2CCN(C(=O)c3cncs3)CC2)cs1`: 38.41%.
In the case of `O=C(O)c1cn2cc(C(F)(F)F)ccc2n1` it was -36.42%; in that of `Cn1cc(CN2CCCC(CCc3ccc(F)c(F)c3)C2)cn1` (stereo not given), 69.99%.
Next, `CC(=O)NC(CC(=O)Nc1nc(C)c(C)s1)c1ccccc1` (stereo not given): -83.12%; `COc1cccc(CNc2cc(C)nc(-c3ccncc3)n2)c1O`: -16.17%.
For `CCC(CNC(=O)c1ccccc1Br)N1CCc2ccccc2C1` (stereo not given), the “Percent Effect” value is on record as 39.24%.
In the case of `Cc1cccc(C(=O)N(C)C2CCN(c3ccccn3)CC2)c1C` it was -82.1%.
In the case of `Cc1cc(N2CCCC(O)(CN(C)C)C2)c2cc3c(cc2n1)OCO3` (stereo not given) it was 79.58%; in that of `Cc1nc(CCC(=O)NCC(N)=O)cc(C2CCNCC2)n1`, -86.52%; in that of `COc1ccc(CN2CCCC2)cc1Oc1ccc(NC(C)=O)cc1`, -51.76%.
Next, `CN(C)[C@H]1CCCCN(Cc2ccccc2Cn2cccn2)C1`: 49.71%.
For `CN(C)C(=O)CN1CCOCC2(C1)CN(c1ncc(F)cn1)CCO2.O=C(O)C(F)(F)F` (stereo not given), the “Percent Effect” value is -15.1%.
As to `CN1C(Cn2cccn2)C[C@@H]2CN(C(=O)c3cccc(C#N)c3)CC[C@@H]21.O=C(O)C(F)(F)F.O=C(O)C(F)(F)F` (stereo not given in full), the “Percent Effect” value is -96.07%.
In the case of `O=C(c1cnc(C2CC2)nc1O)N1CCN(Cc2ccccc2F)CC1` it was -42.64%; in that of `O=C(NCC1CCOC1)c1csc(-c2ccc(F)cc2)n1` (stereo not given), -133.9%.
`COc1ccc(CNC(C)c2cccc(Br)c2)c(OC)c1OC.Cl` (stereo not given): the “Percent Effect” value is on record as 66.18%.
In the case of `N#Cc1c[nH]nc1NCc1ccc2c(c1)OCO2` it was -94.84%.
With `CC(O)(CCc1ccccc1)CNC(=O)c1cccs1` (stereo not given), the “Percent Effect” value is -19.61%.
Next, `CN(C)CCN1C[C@@H]2CN(S(=O)(=O)c3ccccc3)C[C@@H]2C1=O.O=C(O)C(F)(F)F`: -103%.
Next, `Cc1cc(C[C@@H]2CCC[C@H]2NCc2cccc(F)c2F)on1.O=C(O)CC(O)(CC(=O)O)C(=O)O`: -66.07%; `Cn1nccc1-c1nnn2c1COC(CNCc1nccs1)C2.O=C(O)C(F)(F)F` (stereo not given): -38.88%; `Cc1nc(C2CCN(C)CC2)cc(N2CCOc3ccc(Cl)cc3C2)n1`: 69.39%.
Next, `CCC(CC)NC(=O)c1cccnc1N1CCCC1c1ccccn1` (stereo not given): -135.6%; `CCS(=O)(=O)N1CCN(CCn2cccn2)c2nc(C)ccc2C1.O=C(O)C(F)(F)F`: -65.79%; `CC(NCC1CCN(CCO)CC1)c1ccc(OC(F)(F)F)cc1` (stereo not given): 93.49%.
For the compound `CC(C(=O)Nc1sccc1C(N)=O)N(C)CCOc1ccccc1` (stereo not given), the “Percent Effect” value came to 2.405%.
Next, `CNS(=O)(=O)CCCN1CCCC1c1cc(C)on1` (stereo not given): -107.9%.
In the case of `COc1ccccc1C(=O)NC(c1ccccn1)[C@H]1CC[C@H](CN)CC1` (stereo not given in full) it was -2.636%.
In the case of `O=C(c1cc(Br)ccc1Cl)N1CCN(Cc2ccco2)CC1`, the “Percent Effect” value is -2.5%.
Consider `CC(C)CC(=O)NS(=O)(=O)c1ccc2c(c1)OCCCO2`, for which the “Percent Effect” value was -13.67%.
For the compound `Cc1cc(NC(=O)N(C)CCN2CCN(c3ccccc3)CC2)on1`, the “Percent Effect” value was -52.94%.
Next, `Clc1ccc2c(c1)C=C(CNC1CCc3ncnn3C1)CO2` (stereo not given): -63.09%; `Cn1nc(-c2ccccc2)c(Br)c1C(=O)O`: -35.19%; `COc1cc(N2C[C@H](C(=O)N3CCCC3)[C@@H]3CCO[C@@H]3C2)ncn1`: -18.3%.
In the case of `CN1CCN(Cc2ccccc2CNC(=O)c2ccc(Br)cc2)CC1` it was 45.05%.
In the case of `CCOc1ccc(Br)cc1S(=O)(=O)N(CC)Cc1ccc(N(C)C)cc1` it was -41.17%; in that of `CCCc1nc(CN(CC)Cc2ccoc2)no1`, -101%; in that of `Cn1cc(CN2CC3(CCN(Cc4ccsc4)C3)C2)cn1`, -1.772%.
As for `Cc1nccn1CCCn1c(=O)cnc2ccccc21`, the “Percent Effect” value was -30.97%.
In the case of `COc1cccc(CN2CCC3(CC(Nc4ccncn4)C3)C2)c1F` (stereo not given) it was -62.87%; in that of `Cn1cnc(S(=O)(=O)N2C[C@@H]3CC[C@H](C2)N(Cc2ccccn2)C3)c1`, -132.7%; in that of `CC(C)(O)CN1CCN(C(=O)c2cccn2Cc2ccccc2)CC1`, -70.89%.
Next, `CN(C(=O)CCc1ccncc1)C1CCCN(CCc2ccccc2)C1` (stereo not given): -32.08%; `CN1CCn2c(-c3cccc(F)c3)cnc2C12CCN(CC1CC1)CC2.O=C(O)C(F)(F)F.O=C(O)C(F)(F)F.O=C(O)C(F)(F)F`: 75.26%.
Next, `c1ccc(Cn2cccn2)c(CN2CCCCC2CCn2ccnc2)c1` (stereo not given): 62.85%; `CC1c2ncc(Cn3cccn3)n2CCN1S(C)(=O)=O.O=C(O)C(F)(F)F` (stereo not given): -110.2%.

These data come from ChEMBL document CHEMBL3988442, “University of Dundee, Small-Polar-MMV Screening Library” (2021).
